# Results from PubChem BioAssay AID743446 (Broad Institute, 2014).
# Results with a measured potency or affinity are listed apart. Unmarked numbers belong to inactive results. How the calls were made is not given here.
# Assay: HEK293 cell cytotoxicity, dose response, cytotoxicity control, plate reader, cherry-picked samples (AID 743446)
# Settings: stronger effect = lower value; at 26 µM unless noted
row,Compound,max activity
1,O=C(COc1ccc2ccccc2c1)Nc1nccs1,38.6% [at 0.195 µM]
2,Nc1nccc(-c2cc(-c3ccc(Cl)cc3Cl)no2)n1,47.2% [at 6 µM]
3,COc1ccc(-c2cc3nc(NCC4CCCCC4)n(C)c(=O)c3s2)cc1OC,41.6% [at 1.6 µM]
